From PubChem BioAssay
Shown are actives, neighbours in structure and some others; about 10% of the full set was active somewhere.
3T3 cytotox: NIH 3T3 cell cytotoxicity | AID 1345082 | Potency, µM (titrated, usually from 96.7 µM), for the others: at the top dose activity change, negative = cytotoxicity, actives largely listed as inhibitors | NIH 3T3 viability, CellTiter-Glo ATP luminescence, 48-72 h | 4.3% of 94,000 active; note: nearly all actives have a fitted effect of over 55% in size
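Cells were seeded at 400 per well, treated with pin-transferred compound, and kept 48 or 72 hr at 37 °C before CellTiter-Glo addition and luminescence imaging of cellular ATP.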
HEK293 tox: kills HEK 293 cells. 6.6% of 94,000 active. HEK 293 viability, ATP luminescence (CellTiter-Glo), 48-72 h. AID 1345083. Potency, µM (titrated, usually from 115 µM), for the others: top-dose activity change, negative = cytotoxicity, actives largely listed as inhibitors; note: nearly all actives have a fitted effect of over 60% in size
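HEK 293 seeded at 250 cells/well receive compound via pintool. After 48 or 72 hr at 37 degree Celsius, 5% CO2 and 95% humidity, CellTiter-Glo is dispensed and luminescence read following 10 min at room temperature.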
hNpr1 antagonist: human Npr1 receptor antagonism; AID 1347048; Potency, µM (titrated, usually from 46.3 µM), for inactives: at the highest dose activity change, negative = inhibition, hits mostly inhibitors; 1.6% of 76,000 active; HEK293 hNpr1 GloSensor cGMP, ANP-stimulated luminescence; calls by dose curve; note: nearly all actives have a fitted effect of over 60% in size
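Compound pre-incubated 30 min at room temperature on GloSensor-loaded HEK293 cells stably carrying hNpr1 and the pGS-40F cGMP biosensor. Stimulation uses hNppA at 0.1 nM final; luminescence is taken at baseline and 20 min post-agonist.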
GPT2 inh: inhibitors of human GPT2 alanine aminotransferase. AID 1671188. Potency, µM (doses to about 57.7 µM), for inactives: at the highest dose activity change, negative = inhibition, actives largely listed as inhibitors. 0.25% of 100,000 active. Recombinant GPT2, coupled pyruvate oxidase/HRP Amplex Red fluorescence; note: nearly all actives have a fitted effect of over 60% in size
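Recombinant GPT2 (10ng/uL) with 250uM a-KG and 2mM L-alanine, 30 min at room temperature, in HEPES pH 7.5 buffer. Pyruvate detected by pyruvate oxidase/HRP/Amplex Red fluorescence after 30 min in the dark; AOA (50uM) as positive control.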
FLuc inh: inhibitors of firefly (Photinus pyralis) luciferase | P08659 | purified P. pyralis luciferase, luminescence, biochemical | Potency, µM (titrated, usually from 115 µM), usual class: inhibitors | 2.5% of 76,000 active; note: nearly all actives have a fitted effect of over 65% in size
Target sequence (P08659 whole entry, looked up): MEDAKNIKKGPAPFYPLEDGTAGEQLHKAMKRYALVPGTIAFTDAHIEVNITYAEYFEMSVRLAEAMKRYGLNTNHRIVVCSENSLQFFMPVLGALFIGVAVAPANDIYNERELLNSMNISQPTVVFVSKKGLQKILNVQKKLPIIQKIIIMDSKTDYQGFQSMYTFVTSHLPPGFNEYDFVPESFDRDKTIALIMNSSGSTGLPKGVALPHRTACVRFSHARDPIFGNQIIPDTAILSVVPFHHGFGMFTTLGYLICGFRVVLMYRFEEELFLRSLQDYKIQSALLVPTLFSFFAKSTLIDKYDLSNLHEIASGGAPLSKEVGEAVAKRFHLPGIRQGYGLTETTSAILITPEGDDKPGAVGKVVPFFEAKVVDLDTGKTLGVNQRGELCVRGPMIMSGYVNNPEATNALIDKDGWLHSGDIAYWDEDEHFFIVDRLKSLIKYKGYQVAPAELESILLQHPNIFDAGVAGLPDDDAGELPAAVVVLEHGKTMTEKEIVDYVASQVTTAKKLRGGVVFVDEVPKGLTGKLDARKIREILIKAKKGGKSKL
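FLuc 10nM, D-luciferin 10uM, ATP 10uM, Mg acetate 10mM, Tris acetate pH 7.5, Tween/BSA; cpd qHTS; enzyme added last; CCD luminescence.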
* marks the source's active call; other numbers are inactive results; i = inactive; ? = inconclusive; / = no result given; [ ] = remark or other dose. Unless noted, calls come from the whole dose curve; as a rule, active = well fitted curve in the direction sought with a large enough effect; inconclusive = small, poorly fitted or top-dose-only effect, or another doubt; inactive = no such curve, though single readings can be large; an effect the other way counts as inactive or inconclusive. % is set by controls: 0 for no effect and ±100 for the full control effect; potency is the fitted concentration of half-maximal effect.

SMILES	3T3 cytotox	HEK293 tox	hNpr1 antagonist	GPT2 inh	FLuc inh
COc1ccccc1Nc1ccnc(N2CCCC(C(=O)NC3CCCC3)C2)n1 (stereo not given)	35µM*	?	/	i	/
CNC(=O)C1CN(c2ccc(F)cc2)C(=O)N1 (stereo not given)	-12%[138 µM]	4%[172 µM]	20%[70.6 µM]	i	i
COc1ccc2nc([C@H]3CCN(Cc4ccccc4)C3)[nH]c2c1	?	?	-2%[70.6 µM]	0%[88.5 µM]	22µM*
COc1ccc(CNC(=O)C2CCN(C(=O)c3ncn4c3COC(c3ccc(C)cc3)C4)CC2)cc1 (stereo not given)	-14%	-18%	-10%	i	40µM*
COc1ccc(-c2ccc(NC(=O)c3ccc(C)cc3)cc2)nn1	?	-23%[172 µM]	/	/	/
O=[S+]1([O-])NCC2(CCN(Cc3ccc(OC(F)(F)F)cc3)CC2)Nc2ccccc21	?	40µM*	1%	2%	i
Cc1ccccc1C(=O)N1CCCN(c2cc(-c3ccc(F)cc3)[nH]n2)CC1	-22%	?	-3%	-26%	i
O=C(c1ccc(C(F)(F)F)cc1)N1CCC2(CC1)CNc1ccccc1[S+](=O)([O-])N2	-12%	50µM*	-4%	-9%	i
Cc1nn(-c2ccccc2)c2c1C(C(C)C)N(C1CCCN(C(=O)C3CCCC3)C1)C2=O (stereo not given)	-19%	-10%	/	/	/
O=C1NC(=O)C(c2ccc(-c3ccc4nc[nH]c(=O)c4c3)cc2)N1 (stereo not given)	-6%	-1%	-1%	i	i
COc1ccc(CC(=O)N2CCC3(CC2)CC(c2cccc(C(F)(F)F)c2)=NO3)cc1	?	40µM*	/	/	/
CCOc1ccc(NC(=O)N2c3ccccc3CC2c2nc(C3CC3)no2)cc1 (stereo not given)	?	?	-8%	i	?
CN1c2cc(C(=O)Nc3cccc(F)c3)ccc2C(=O)N2CCCCC21 (stereo not given)	-22%	?	-23%	i	25µM*
O=C(NCC1CCN(c2cc(-c3ccc(Cl)cc3)[nH]n2)CC1)c1ccc[nH]1	22µM*	?	-22%	-21%	i
CN(Cc1ccccc1)C(=O)C[C@@H]1CCNC[C@@H]1Cc1cc(-c2ccc(F)cc2)on1	32µM*	35µM*	-23%[70.6 µM]	i	i
CC(=O)N1CCC2(CC1)CC(N(Cc1ccc(F)cc1)C1CC1)CCO2 (stereo not given)	4%	-11%	4%	i	i
CNC(=O)c1cccc(-c2cnc3[nH]cc(CC(=O)N4CCC(OC)CC4)c3c2)c1	89µM*	-24%[172 µM]	2%[70.6 µM]	i	?
Cc1ccccc1-n1nc(C)c([C@H]2C=C[C@@H](OC(=O)N[C@H](C)c3ccccc3)C2)c1C	?	?	-18%[70.6 µM]	0%[88.5 µM]	i
COc1cccc(N2C(=O)NC(=NC3CCCC3)C23CCN(C(=O)c2ccccc2OC)C3)c1 (stereo not given)	1%	2%	/	i	/
COc1ccccc1Nc1ccnc(N2CCC[C@H]2C(=O)N2CCC(Cc3ccccc3)CC2)n1	?	40µM*	/	-8%	/
O=C(Nc1cc(-c2ccncc2)nn1-c1ccccc1)c1ccc(F)cc1	?	?	/	-7%	/
Cc1cnc(CC2CCNCC2)n1Cc1ccc(F)cc1	-13%	-4%	6%	-6%	i
Cn1nc(C(F)(F)F)c2cc(C(=O)N3CCC4(CCCO4)CC3)sc21	-16%	-15%	8%	0%[11.5 µM]	i
Cc1ccc(-c2ccc3ncn(Cc4ccccn4)c(=O)c3n2)c(C)c1	25µM*	-11%[172 µM]	0%[70.6 µM]	2%[88.5 µM]	i
CCOC(=O)C1=C(C)N(Cc2ccc(C(=O)N3CCCCC3)cc2)C(=O)CC1c1cccc(C)c1 (stereo not given)	?	40µM*	?	i	i
SMILES	3T3 cytotox	HEK293 tox	hNpr1 antagonist	GPT2 inh	FLuc inh
O=C(C1CN(c2ccc(F)cc2)C(=O)N1)N1CCN(Cc2ccccc2)CC1 (stereo not given)	28µM*	25µM*	22%	i	i
Cc1ccc(C(=O)N(CCCN)C(c2nc3cc(Cl)ccc3c(=O)n2Cc2ccccc2)C(C)C)cc1 (stereo not given)	/	/	/	i	/
COc1cccc(-c2cc3c(=O)n(CCNC(=O)C(C)Oc4ccccc4)ccn3n2)c1 (stereo not given)	?	45µM*	?	2%	?
CC(C)C[C@@H]1N[C@H](C(=O)NCCOc2ccccc2)Cc2c[nH]c3cccc1c23	28µM*	?	-29%[70.6 µM]	-18%[88.5 µM]	i
COC[C@@H]1CN(C(=O)CCc2ccccc2)C[C@H]1C(N)=O	?	-20%	-6%	i	i
Cc1cc(C)cc(-c2ccc(CN3CCCC3C(=O)NCc3ccc(C(F)(F)F)cc3)cc2)c1 (stereo not given)	35µM*	40µM*	/	-7%	/
CCC(CC)C(=O)NC[C@@H]1C=C(C)[C@H](Cc2nc3ccc(OC)cc3[nH]2)C[C@H]1C(C)C	?	45µM*	-22%[70.6 µM]	i	i
c1ccc(-c2nnc3ccc(Nc4ccc(N5CCOCC5)cc4)nn23)nc1	?	63µM*	-5%[70.6 µM]	-26%[88.5 µM]	?
O=C(CCC[C@@H]1[C@H]2CCCN3CCC[C@@H](CN1Cc1ccccc1)[C@@H]23)Nc1cccnc1	?	-25%	0%	1%	i
CCc1ccc(NC(=O)c2cc3n(n2)CC(c2ccc4c(c2)OCO4)OC3)cc1 (stereo not given)	?	32µM*	11µM*	i	?
COC(=O)c1ccc(CNC(=O)CC2c3cccnc3C(=O)N2c2c(Cl)cccc2Cl)cc1 (stereo not given)	?	?	/	-1%[27.3 µM]	/
COc1ccccc1-c1ccc(CN2CCC(NC(=O)c3cccc(Cl)c3)C2)cc1 (stereo not given)	22µM*	20µM*	/	/	/
O=C(COc1ccc(F)cc1)N1CCCN(c2cc(-c3ccc(Br)cc3)[nH]n2)CC1	?	45µM*	?	?	i
Cc1ccc(OCCC2CCN(C(=O)c3cc(CN4CCOCC4)on3)C2)cc1 (stereo not given)	-17%	79µM*	?	i	i
COCc1noc([C@@H]2CN(C3CNC3)C[C@H]2C(N)=O)n1	-14%	-6%	2%	i	i
O=C(NCc1ccccc1F)C1CCCCN1Cc1ccc(-c2cccs2)cc1 (stereo not given)	?	?	/	-7%	/
O=C1NC2(CCN(C(=O)c3cccnc3)C2)N=C1c1ccccn1 (stereo not given)	1%[138 µM]	2%[172 µM]	17%[70.6 µM]	i	i
COc1cccc(-c2ccc3onc(C)c3n2)c1	?	?	0%[70.6 µM]	-8%[88.5 µM]	?
